Source: PubChem BioAssay (several laboratories)
cardiac RTF act – cardiac RTF calcium sensitivity activators, primary screen, biochemical, IANBD-TnC fluorescence, EC20 calcium; Troponin I, cardiac muscle (Homo sapiens) + Troponin T, cardiac muscle (Homo sapiens) + …; IANBD-labeled TnC RTF fluorescence at EC20 calcium; 0% EC20 calcium, 100% full calcium; activation, % at 7.2 µM; actives 0.24% (n = 340,000); AID 493008, 2010;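 active means activation above the mean over all tested compounds plus 3 SD, cut at about 30% in these data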;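 further: rise in fluorescence read as greater calcium sensitivity of cardiac thin filaments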
LANA-H2B inh – blockers of LANA interaction with H2A/H2B – biochemical, FP readout, HTS, primary screen; AID 2629, 2010; Protein LANA1 (Human herpesvirus 8 type P (isolate GK18)), Q9QR71; actives 0.6% (n = 320,000); cell-free LANA-H2A/H2B peptide, fluorescence polarization; inhibition, % (test concentration not listed); in the data active means inhibition mostly above about 10%, no sharp cut-off; inactive means mostly below about 6.7%
Cardiac RTF inh – cardiac RTF calcium sensitivity inhibitors, primary screen, biochemical, IANBD-TnC fluorescence, EC70 calcium; Troponin I, cardiac muscle (Homo sapiens) + Troponin T, cardiac muscle (Homo sapiens) + …; IANBD-labeled cardiac RTF, Ca2+ fluorescence; inhibition, % at 7.15 µM; actives 0.12% (n = 340,000); AID 493244, 2011;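 active means inhibition above the mean inhibition of all tested compounds plus 3 SD, cut at about 17% in these data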;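 further: assay run at fixed EC70 calcium of 1.6 mM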
C-LANA FP – inhibitors of KSHV C-LANA binding to DNA, primary screen, biochemical, fluorescence polarization, FAM-LBS DNA, MBP-C-LANA, single point | AID 504423, 2011 | inhibition, % at 9 µM | Kaposi's sarcoma herpesvirus LANA C-terminal domain (residues 932-1162) DNA binding | actives 0.078% (n = 340,000);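 active means highest replicate inhibition at or above 60% at 9 µM, even if other replicates fall short; inactive means all replicates below 60% inhibition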;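 further: 0% = neutral control wells and 100% = 4 µM acridine orange control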
Keap1 Nrf2 FP – Keap1-Nrf2 protein-protein interaction inhibitors, primary screen, biochemical, fluorescence polarization, single point | Keap1 Kelch-Nrf2 peptide fluorescence polarization, 1536-well | actives 0.15% (n = 340,000) | AID 504523, 2011 | Kelch-like ECH-associated protein 1 (Homo sapiens), Q14145 | inhibition, % at 9.4 µM; in the data active means inhibition above about 12%;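 further: human Keap1 Kelch domain with fluorescein labeled Nrf2 9mer peptide probe; 0% = neutral control wells and 100% = peptide positive control; higher means more block of Keap1 binding to Nrf2 peptide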
Target sequence (Q14145 whole entry, looked up, the tested form may be a part): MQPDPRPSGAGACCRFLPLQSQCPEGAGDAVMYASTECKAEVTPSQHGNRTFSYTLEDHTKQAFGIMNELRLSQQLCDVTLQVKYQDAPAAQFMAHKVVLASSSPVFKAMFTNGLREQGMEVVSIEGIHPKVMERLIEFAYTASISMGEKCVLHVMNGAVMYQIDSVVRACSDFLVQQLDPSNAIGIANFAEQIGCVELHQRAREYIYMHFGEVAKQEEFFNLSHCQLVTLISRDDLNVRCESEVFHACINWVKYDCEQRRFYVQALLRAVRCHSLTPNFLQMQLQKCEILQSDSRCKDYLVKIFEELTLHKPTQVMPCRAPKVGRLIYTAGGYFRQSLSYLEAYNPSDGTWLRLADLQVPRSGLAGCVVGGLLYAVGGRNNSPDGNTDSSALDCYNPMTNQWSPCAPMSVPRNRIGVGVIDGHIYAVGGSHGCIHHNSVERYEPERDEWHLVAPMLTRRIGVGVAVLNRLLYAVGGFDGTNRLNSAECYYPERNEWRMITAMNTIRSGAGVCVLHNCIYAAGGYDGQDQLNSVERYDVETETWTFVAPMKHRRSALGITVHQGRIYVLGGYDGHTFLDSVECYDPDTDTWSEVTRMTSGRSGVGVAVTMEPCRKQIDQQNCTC
Starred values were filed as active, the others as inactive; . = no result given. Most compounds without a hit are left out; they make up all but 0.98% or so of the library.

SMILES | cardiac RTF act | LANA-H2B inh | Cardiac RTF inh | C-LANA FP | Keap1 Nrf2 FP
N#C/C(=C/c1ccc(-c2ccc(S(=O)(=O)N3CCOCC3)cc2)o1)C(=O)NC1CC1 | 6.0 | . | -0.3 | 3.4 | 0.6
Cc1nc2sccn2c(=O)c1CCN1CCC(=C(c2ccc(F)cc2)c2ccc(F)cc2)CC1 | -0.2 | 8.3* | -13.3 | -0.6 | 1.5
Cn1c(=O)c2c(nc(N3CCOCC3)n2CCSc2ncccn2)n(C)c1=O | 5.4 | 11.2 | -4.9 | 0.5 | -4.8
Cc1ccc(/C=C(\C#N)C(=O)NC(C)C)o1 | 5.0 | 1.1 | -1.9 | 0.9 | -7.2
CC1CC(C)CN(c2nc3c(c(=O)n(C)c(=O)n3C)n2CCSc2ncccn2)C1 (configuration not stated) | -1.3 | 21.9* | 0.1 | 1.3 | 1.2
Cc1ccc(NC2(C(F)(F)F)N=C(c3ccccc3)NC2=O)nc1 (configuration not stated) | 1.4 | 1.7 | -6.3 | 1.8 | -0.8
Cc1ccccc1C(=O)NNc1ncnc2c1cnn2C | -0.2 | 26.3* | 1.4 | 1.0 | 1.8
Cc1cc(C(=O)N/N=C/C=C/c2cccc([N+](=O)[O-])c2)n[nH]1 | 3.2 | 3.8 | -4.9 | -0.5 | -2.6
CN(C(=O)CSc1nc(N)cc(N)n1)C1CCS(=O)(=O)C1 (configuration not stated) | 2.6 | -3.3 | 3.6 | -1.5 | -1.8
O=c1ccc2[n+]([O-])c3ccc(O)cc3oc-2c1 | -0.9 | . | -7.1 | 50.1 | 101.3*
COC(=O)Cn1c(C)nc(=O)c(-c2ccccc2)c1C | -3.4 | 14.7* | -1.8 | -1.0 | -5.5
COc1cccc(CN2CC(C(=O)N3CCN(c4ccc(Cl)cc4)CC3)CCC2=O)c1 (configuration not stated) | -5.4 | 0.6 | 2.4 | -1.7 | 1.2
CC1=NN(S(=O)(=O)c2ccc(Cl)cc2Cl)C(=O)c2ccccc2O1 | -0.4 | -0.1 | -2.4 | 0.0 | 0.3
Fc1ccc(NC(=S)N2CCN(c3ccccn3)CC2)cc1Cl | -3.5 | 0.2 | -5.3 | -2.4 | -4.1
COc1ccc(OCC(=O)NNC(=O)C(=O)Nc2ccccc2)cc1 | 0.7 | -2.9 | -9.0 | -2.1 | -5.0
CNC(=O)c1c(NC(=O)c2ccco2)sc2c1CCC2 | -1.7 | 83.2* | -5.5 | 0.1 | -2.5
COC(=O)c1cc2n(n1)CCN(Cc1cccc(OC)c1)C2=O | 9.2 | 20.1* | 10.2 | 3.1 | 1.2
CS(=O)(=O)c1ccc(C(=O)N(Cc2ccccc2)c2ccccc2)cc1 | -0.7 | 2.0 | -4.2 | 0.2 | -1.1
O=C(COC(=O)Cc1c[nH]c2ccccc12)Nc1cccc2ccccc12 | -3.1 | 14.2* | 3.2 | -0.5 | -0.8
O=C(CCCN=C1NS(=O)(=O)c2ccccc21)Nc1ccc(Cl)cc1 | 2.8 | 2.2 | -5.1 | -0.6 | -2.5
CC(/C=C\C=C\c1ccccc1)=N\NC(=O)c1cncc(Br)c1 | -0.4 | 76.6* | -8.2 | -0.2 | -4.2
O=C(NNC(=O)C1CC=CCC1C(=O)O)c1ccc(Cl)cc1 (configuration not stated) | 8.0 | -2.0 | -0.2 | -1.5 | -3.3
COC(=O)c1cc2n(n1)CCN(Cc1ccc(C)cc1)C2=O | -6.6 | -1.3 | 3.9 | 1.6 | 2.3
Nc1ccc2c(S(=O)(=O)O)cccc2c1S(=O)(=O)O | -0.3 | . | -4.1 | 1.9 | -2.1
CCc1noc(C)c1C(=O)N1CCCC(C(=O)c2ccc(OC)c(F)c2)C1 (configuration not stated) | -4.5 | 14.2* | -2.4 | 0.1 | 2.9
SMILES | cardiac RTF act | LANA-H2B inh | Cardiac RTF inh | C-LANA FP | Keap1 Nrf2 FP
Cn1c(SCC(=O)Nc2ccc(C(N)=O)cc2)nnc1-c1cccs1 | -5.8 | 15.5* | -5.0 | 0.5 | -5.5
Cc1ccc(O)c(C(=O)c2cnc3c(c2)c(=O)n(C)c(=O)n3C)c1 | . | -7.2 | . | 1.0 | -0.7
O=C(c1ccncc1)N1N=C(C2CC2)CC1(O)C(F)(F)F (configuration not stated) | -8.0 | 0.8 | -4.3 | -0.6 | 4.5
C=CCNC(=S)N1CCN(Cc2ccccc2)CC1 | 6.1 | 18.1* | -15.7 | -1.5 | 0.1
CC[n+]1ccc(/C=C/c2c[nH]c3ccccc23)cc1 | 102.2* | -141.4 | -120.0 | -21.6 | -110.2
CC(=O)c1c(C)[nH]c(C(=O)Nc2cccc(C)n2)c1C | -4.7 | 9.4* | 1.1 | -0.1 | -6.9
Clc1ccsc1-c1ccnc(-n2cccc2)n1 | -2.3 | 0.8 | -8.6 | -0.3 | -3.7
CC(C)(C)C(=O)Nc1nnc(SCC(=O)NC2CCCC2)s1 | -4.6 | 0.0 | -25.1 | 0.0 | 3.4
O=[n+]1c2c(n([O-])c3cc(F)c(N4CCCC4)cc31)CCC2 | 52.7* | 2.7 | -86.7 | 37.8 | -11.1
COCCc1nc2ccc(C(=O)N3CCCC(CCCO)C3)cc2o1 (configuration not stated) | 1.0 | 11.7* | -19.3 | -0.1 | 4.2
COc1ccccc1NC(=S)N1CCN(C(=O)c2ccco2)CC1 | 0.6 | 15.8* | -1.1 | -0.9 | -2.8
CCOc1cc2c3c(c1)C(C)=CC(C)(C)N3C(=O)C2=O | -0.5 | 13.3* | -10.4 | -0.4 | 0.5
Cc1nsc2nc3c(F)c(F)c(F)c(F)c3cc12 | 4.2 | 9.6 | -13.4 | 2.2 | 0.3
COc1ccccc1C(=O)Nc1ccc2c(c1)nc1n2CCN(Cc2ccccc2)C1 | -0.1 | 16.3* | -1.4 | -0.5 | -1.1
CCOc1ccc(C2C=C(c3ccc(C)cc3)Nc3nnnn32)cc1 (configuration not stated) | 54.2* | 6.3 | -76.2 | 7.0 | -0.4
COc1ccc(Cc2nnc(SCC(=O)NC(C)c3ccccc3)o2)cc1 (configuration not stated) | 1.9 | -5.8 | -3.7 | 0.1 | 1.8
O=c1c2ccccc2nc(/C=C/c2cccc([N+](=O)[O-])c2)n1CCO | -0.9 | 19.0* | -2.8 | -1.7 | -3.9
CC(C)C1CC(CCNCc2ccc(N(C)C)cc2)(c2ccccc2)CCO1 (configuration not stated) | -14.7 | 7.2* | -12.1 | -0.4 | -3.9
CC(=O)c1ccc(COC(=O)c2cc3ccccc3oc2=O)cc1 | -2.2 | 11.2* | -1.3 | 0.8 | 3.8
CC(=O)Nc1cccc(NC(=O)COC(=O)CO/N=C(\C)c2ccc3c(c2)OCO3)c1 | 7.5 | 2.4 | -1.6 | -1.7 | 1.0
O=S(=O)(c1ccc(Cl)c(C(F)(F)F)c1)N1CCN(CC(O)COc2ccccc2F)CC1 (configuration not stated) | -4.5 | -0.1 | -11.6 | 0.1 | -3.8
COc1cc(C(=O)Nc2nnc(Cc3ccccc3)s2)cc(OC)c1OC | -6.7 | -1.7 | -4.3 | -3.2 | -2.3
COc1cc(C(=O)NCCCn2ccnc2)cc(OC)c1OC | -6.0 | 11.4* | 2.0 | -1.3 | -1.3
O=C(c1ccc(COc2ccccc2Br)cc1)N1CCCCCC1 | 1.5 | 4.5 | -3.2 | -1.2 | 2.9
CCN1CCN(c2nc(N)c([N+](=O)[O-])c(Nc3ccc(C)cc3)n2)CC1 | -2.5 | 18.7* | -3.1 | 0.1 | 4.0
